Among all 310,000 compounds or so, about 18,000 (5.8%) were called active. About 22% were inconclusive and are not listed. Calls come from the whole dose curve; as a rule, active = well fitted inhibition curve with a large enough effect; inconclusive = small, poorly fitted or top-dose-only effect, or another doubt; inactive = no such curve, though single readings can be large or run the other way. What follows is part of a selection rich in actives, with near analogues and random picks from the rest. Where a call stands in place of a potency, no number is given.
Experiment: Primary qHTS for delayed death inhibitors of the malarial parasite plastid, 48 hour incubation
Conditions: P. falciparum luciferase growth in erythrocytes; series mostly up to 28.7 µM
Description: The goal of this screen is to discover new antimalarial compounds that act by inhibiting the development of the apicoplast in the malarial parasite Plasmodium falciparum. The biochemical processes that make this organelle essential for erythrocytic stage parasites are not well understood. However, antibiotics such as azithromycin and tetracycline, which target the apicoplast translational machinery, have a potent antimalarial effect.
We have developed a cell-based assay that measures parasite growth based on the expression of an integrated copy of a firefly luciferase reporter. To detect small molecules that cause this "delayed death" phenotype, erythrocytes infected with the luciferase-expressing parasites were incubated with compounds for either one or two generations, corresponding to 48 and 96 hours, respectively. Compounds that inhibit parasite growth in the second generation, but not the first, should be enriched in antimalarials that target the apicoplast. Growth inhibition is detected by a decrease in luciferase activity.
Assay Provider: David Fidock and Eric Ekland, Columbia University
Keywords: NIH Roadmap, MLPCN, MLI, MLSMR, qHTS, NCGC, qHTS, malaria, luciferase, viability
Four microliters of culture medium (RPMI 1640 with 0.5% w/v Albumax (GIBCO), 24 mM sodium bicarbonate and 10 ug/mL gentamycin) were dispensed by a Multi-drop Combi into white solid 1536-well plates (Grenier) and 23 nL compound was added by a pin tool. Four microliters of infected erythrocytes (2% hematocrit, 0.1% parasitemia final concentration) in culture medium were dispensed and the plates incubated for 48 hours at 37 C in 5% CO2. Two microliters of luciferase detection reagent was added and luminescence was detected by a ViewLux (PerkinElmer) reader.
Potency is the fitted concentration of half-maximal effect.

Row | SMILES | Potency | activity change, negative = inhibition
1 | O=C(Nc1cccc(C(=O)N2CCCC2)c1)c1ccccc1 | inactive | 
2 | CCCNC(=O)Nc1ccccc1C(=O)Nc1ccc(OC)cc1 | inactive | 
3 | O=C(OCC(=O)N1CCc2ccccc21)c1ccc([N+](=O)[O-])cc1 | inactive | 
4 | COc1ccc(CCNS(=O)(=O)c2cccc([N+](=O)[O-])c2)cc1 | inactive | 
5 | C=CCN1C2CCCC1CC(NC(=S)Nc1cccc(OC)c1)C2 (stereo unspecified) | inactive | 
6 | Cc1cc(Cl)ccc1OCCCC(=O)Nc1cccc(-n2cnnn2)c1 | inactive | 
7 | C=CCOc1c(CNn2cn[nH]c2=S)cccc1OC | inactive | 
8 | COc1ccc(C(=O)Nc2ccc(C3(C#N)CCCC3)cc2)cc1OC | inactive | 
9 | CCn1nc(C)c(CNC(=O)C2CCC(=O)N(Cc3cccc(F)c3)C2)c1C (stereo unspecified) | inactive | 
10 | O=C(CCNC(=O)C1CCN(S(=O)(=O)c2ccccc2)CC1)NC1CC1 | inactive | 
11 | COc1ccc(-c2c3c(=O)n(C)c(=O)n(C)c3cn2NC(C)=O)cc1 | inactive | 
12 | CCC(C)[C@H](NC(=O)N1c2ccccc2NC(=O)[C@@H]1C(C)C)C(=O)N[C@@H](Cc1ccccc1)C(=O)O (stereo partly specified) | inactive | 
13 | CCc1ccccc1OCC(=O)Nc1ccc(C)c(S(=O)(=O)N2CCCCCC2)c1 | 10.4 µM (active) | 
14 | COc1ccc(C2=NN(C(=O)CSc3nnnn3C)C(c3ccco3)C2)cc1 (stereo unspecified) | inactive | 
15 | COCCOC(=O)c1[nH]c2c(c1C)C(=O)CC(c1ccc(OC)cc1)C2 (stereo unspecified) | inactive | 
16 | Cc1cccc(-n2nc3c(c2NC(=O)c2cc4ccccc4o2)CS(=O)(=O)C3)c1 | inactive | 
17 | O=C(NCc1ccccc1)C(c1ccco1)N(C(=O)c1csnn1)c1ccccc1F (stereo unspecified) | inactive | 
18 | COc1ccccc1N(CC(=O)Nc1ccccc1C(=O)N1CCCC1)S(C)(=O)=O | inactive | 
19 | CCCCn1c(CN2CCN(CCO)CC2)nc2ccccc21 | inactive | 
20 | COc1ccc2cc(C3=CC(=O)C[C@H](c4ccc5c(c4)OCO5)C3)ccc2c1 | inactive | 
21 | CCCS(=O)(=O)N1CCCC(C(=O)N2CCN(c3ccccc3)CC2)C1 (stereo unspecified) | inactive | 
22 | O=C(O)CSc1ccc(S(=O)(=O)N2CCCC2)cn1 | inactive | 
23 | CCOc1ccccc1NS(=O)(=O)c1cc2c3c(c1)C(C)C(=O)N3CCC2 (stereo unspecified) | inactive | 
24 | COc1ccc(NS(=O)(=O)c2ccc(N3CCN(CCO)CC3)c([N+](=O)[O-])c2)cc1 | inactive | 
25 | CN(CC(=O)Nc1ccc(F)cc1)CC(=O)N1CCCCC1 | inactive | 
26 | CCOc1ccc(NC(=O)CCC(=O)N/N=C/c2ccc([N+](=O)[O-])s2)cc1 | 11.7 µM (active) | 

Row | SMILES | Potency | activity change, negative = inhibition
27 | COc1ccc(CNC(=O)COC(=O)c2c(C)nn(-c3ccccc3)c2C)cc1OC | inactive | 
28 | COc1ccc(S(=O)(=O)N2CCC(C(=O)N3CCc4ccccc4C3)CC2)cc1OC | inactive | 
29 | C=C1CCC(N(O)c2cc(C)on2)C(=C)CCC2C1CC2(C)C (stereo unspecified) | 4.65 µM (active) | 
30 | CCCOc1ccc(C(=O)CCC(=O)OC(C)C(=O)Nc2ccc(NC(C)=O)cc2)cc1 (stereo unspecified) | inactive | 
31 | CC(=O)N1CCC(C(=O)OCc2ccc(Cl)cc2)(c2ccccc2)CC1 | inactive | 
32 | COc1c(C)cccc1C(=O)Nc1cc(Cl)ccc1N1CCOCC1 | inactive | 
33 | COc1ccc(C)cc1NC(=O)CSc1ccc(Cl)cc1 | inactive | 
34 | COc1ccc(CNC(=O)COc2ccccc2C(=O)c2cnn(-c3ccccc3)c2)cc1OC | inactive | 
35 | O=C(Nc1ccccc1C(=O)NCCCn1ccnc1)c1ccc(Cl)cc1Cl | 9.28 µM (active) | 
36 | COc1ccc(NC(=O)CN(C)C(=O)c2ccc(COc3ccccc3)o2)cc1 | inactive | 
37 | CC(C)Oc1ccc(C(=O)NCC(=O)Nc2ccc3c(c2)CCC3)cc1 | inactive | 
38 | O=C(CN(C(=O)c1csnn1)c1cccc(Cl)c1)NC1CCCC1 | inactive | 
39 | NC(=O)NC(CC(=O)NNC(=O)c1ccccn1)c1ccc(Cl)cc1 (stereo unspecified) | inactive | 
40 | CCC(C)C(N=C1NS(=O)(=O)c2ccccc21)C(=O)N1CCC(C)CC1 (stereo unspecified) | inactive | 
41 | Cc1ccccc1NC(=O)CSc1nc2ccc(Nc3nc(N4CCOCC4)nc(N4CCOCC4)n3)cc2s1 | inactive | 
42 | Cc1cc(-c2csc(N)n2)c(C)n1-c1ccccc1 | 14.7 µM (active) | 
43 | C#CCOc1ccccc1/C=C1/C(=O)ON=C1C |  | -13.9% [at 0.00184 µM] (inactive)
44 | Cc1ccc(OCC(=O)Nc2ccc(C(=O)O)cc2NC(=O)COc2ccc(C)c(C)c2)cc1C | inactive | 
45 | CC(C)c1ccc(OCC(O)CN2CCN(c3ccccn3)CC2)cc1 (stereo unspecified) | inactive | 
46 | CN(C)C(=O)c1ccc(NC(=O)c2ccccc2-c2ccccc2)cc1 | inactive | 
47 | O=C(NCCCN1CCCC1=O)c1cccc(S(=O)(=O)NCc2ccccc2)c1 | inactive | 
48 | O=C1Nc2ccccc2/C1=C/c1ccnc2ccccc12 | inactive | 
49 | O=C(Cc1ccc([N+](=O)[O-])cc1)Nc1ccc(C(=O)N2CCOCC2)cc1 | inactive | 
50 | CC(OC(=O)C1CC(=O)N(Cc2ccccc2)C1)C(=O)Nc1ccccc1[N+](=O)[O-] (stereo unspecified) | inactive | 
51 | COc1ccc(NC(=O)CNC(=O)Cc2ccccc2)cc1OC | inactive | 
52 | COc1cc(NC(=O)c2cccs2)ccc1NC(=O)c1ccccc1Cl | inactive | 

Row | SMILES | Potency | activity change, negative = inhibition
53 | COc1ccccc1CNC(=O)c1ccc(CS(=O)(=O)c2ccccc2)o1 | inactive | 
54 | Cc1ccc(-c2nn(-c3ccc(F)cc3)cc2C(=O)NCC(c2cccs2)N2CCOCC2)cc1 (stereo unspecified) | 10.4 µM (active) | 
55 | COc1ccc(CNC(=O)C2CCN(S(=O)(=O)N3CCOCC3)CC2)cc1 | inactive | 
56 | Cc1ccccc1N1CCN(CCCN2C(=O)C3CCCCN3C2=O)CC1 (stereo unspecified) | inactive | 
57 | O=C(COC(=O)Cc1ccccc1F)NNC(=O)c1ccc(Cl)cc1 | inactive | 
58 | COC(=O)c1ccc(COC(=O)CNC(=O)c2cccc(OC)c2)o1 | inactive | 
59 | CN(C)CCn1c2c(c(SCC(=O)NCc3ccccc3)nc1=O)CCC2 | inactive | 
60 | CCOc1ccc(/C=N\NC(=O)c2c(C)nc3cc(C)ccn23)cc1 | inactive | 
61 | Cc1ccc(S(=O)(=O)N2CCCCC2)cc1C(=O)N(C)CC(=O)Nc1cccc(F)c1 | inactive | 
62 | Oc1c(CN2CCCC2)cc(COCc2ccccc2)c2cccnc12 | 0.657 µM (active) | 
63 | O=[N+]([O-])c1ccc(C=Nc2ccc(Cl)cc2Cl)s1 | 10.4 µM (active) | 
64 | CC1CCCC(C)N1C(=O)CN1CCN(c2nc(-c3ccc(F)cc3)cs2)CC1 (stereo unspecified) | 11.7 µM (active) | 
65 | O=C(NCCc1nnc2ccc(SCC(=O)N3CCOCC3)nn12)c1ccccc1 | inactive | 
66 | O=C(c1cccc(S(=O)(=O)Nc2ccccc2Cl)c1)N1CCN(C(=O)c2ccco2)CC1 | inactive | 
67 | CSc1ccccc1-c1nnc(-c2ccc(Cl)cc2)o1 | inactive | 
68 | Clc1ccc(C[n+]2cc(-c3ccccc3)n3c2CCC3)cc1 | 1.04 µM (active) | 
69 | COc1ccccc1OCC(=O)Nc1ccccc1C(=O)NC1CC1 | inactive | 
70 | O=C(Nc1cccc(C(F)(F)F)c1)c1ccc(N2CCNCC2)c([N+](=O)[O-])c1 | 2.62 µM (active) | 
71 | COc1ccc(C2CC(c3cccs3)=NN2C(=O)CSc2nnc(N)s2)cc1OC (stereo unspecified) | inactive | 
72 | CCOC(=O)c1c(-c2ccc(C)cc2)csc1/N=C(\C)C1=C(O)c2ccccc2C1=O | inactive | 
73 | Cc1onc(-c2ccccc2)c1C(=O)N1CCN(S(=O)(=O)c2ccccc2C(F)(F)F)CC1 | inactive | 
74 | COc1ccc(S(=O)(=O)NCc2cccnc2)cc1NC(=O)c1ccc(C)cc1 | inactive | 
75 | O=C(CNC(=O)c1ccc(F)cc1)c1ccccc1 | inactive | 
76 | CC(=O)N1CCCc2cc(S(=O)(=O)N3CCCC(C(=O)NCc4ccc(Cl)cc4)C3)ccc21 (stereo unspecified) | inactive | 
77 | COCCn1c(Cc2cccn2C)nnc1SCC(=O)Nc1nccs1 | inactive | 
78 | NC(=O)C1CC(=O)N(c2ccc(OCC(=O)NCc3ccccc3)cc2)C1 (stereo unspecified) | inactive | 

Row | SMILES | Potency | activity change, negative = inhibition
79 | COc1ccc2c(c1)c(C(=O)N/N=C/c1cccs1)c(C)n2C | inactive | 
80 | CC(NC(=O)c1cc2cc(Cl)ccc2oc1=N)c1ccccc1 (stereo unspecified) | inactive | 
81 | COC(=O)c1[nH]c2ccccc2c1NC(=O)CN1CCCc2ccccc21 | 2.08 µM (active) | 
82 | Cc1ccc(NC(=O)Cc2nc(COC(=O)C(C)NS(=O)(=O)c3ccc(C)cc3)cs2)cc1 (stereo unspecified) | inactive | 
83 | CN(C)c1nc(=Nc2cccc(Cl)c2)ss1 | 1.04 µM (active) | 
84 | COc1ccc(CN2CCN(C(=O)CCC(=O)Nc3nnc(C(C)C)s3)CC2)cc1F | inactive | 
85 | O=C(NCC1CCCO1)c1cc2c([nH]c3ccccc32)c(-c2ccc(F)cc2)n1 (stereo unspecified) | 9.28 µM (active) | 
86 | COc1ccc(C(=O)NC(=S)Nc2ccc(N3CCCC3)cc2)cc1OC | inactive | 
87 | CC(=O)c1ccc(-n2nnnc2SCC(=O)N2CCN(C(=O)c3ccco3)CC2)cc1 | inactive | 
88 | Cc1ccc(S(=O)(=O)N(CC(=O)NCCSC2CCCCC2)c2ccccc2F)cc1 | 4.65 µM (active) | 
89 | O=C(Cc1ccc(Cl)cc1)NC1CCS(=O)(=O)C1 (stereo unspecified) | inactive | 
90 | Cc1nc2ccc(C(=O)N/N=C/c3ccc(O)cc3)cc2[nH]1 | inactive | 
91 | CC(NS(=O)(=O)c1ccc(Br)cc1)C(=O)NCC1CCCO1 (stereo unspecified) | inactive | 
92 | CCN(CC(=O)NCc1cccs1)C(=O)c1ccc(OC)c(S(=O)(=O)N2CCOCC2)c1 | inactive | 
93 | N#Cc1ccc(C2=CC(=O)C[C@H](c3ccc(Cl)cc3)C2)cc1 | inactive | 
94 | Brc1ccc(Nc2c3c(nc4ncnn24)CCC3)cc1 | 0.586 µM (active) | 
95 | Cc1cc(C)c2[nH]c(=O)c(C(c3nnnn3Cc3ccc4c(c3)OCO4)N3CCCC3)cc2c1 (stereo unspecified) | 13.1 µM (active) | 
96 | Cc1ccc(C)c(OCCC(=O)OCC(=O)N2CCN(c3ccccc3)CC2)c1 | inactive | 
97 | Cc1cccc(NS(=O)(=O)c2ccc(-c3cnc(C4CC4)o3)cc2)c1 | inactive | 
98 | CCc1nnc(NS(=O)(=O)c2ccc(N=Cc3c(C)[nH]n(-c4ccc(C)cc4)c3=O)cc2)s1 | inactive | 
99 | CCN(CC)CCC(c1cc(OC)c(OC)c(OC)c1)c1c(OC)cc(OC)c2c(-c3ccccc3)cc(=O)oc12 (stereo unspecified) | 3.29 µM (active) | 
100 | COc1ccc(-c2nn(-c3ccccc3)cc2/C=N/Nc2ccccn2)cc1OC | 4.65 µM (active) | 
101 | O=S(=O)(NCc1ccc(Cl)cc1Cl)c1cccs1 | inactive | 

From PubChem BioAssay AID504832 (National Center for Advancing Translational Sciences (NCATS), 2011)
